“And” between values parts separate entries of the source, which are not always exact repeats. Identical values can stand only once. In all, about 5,500 compounds went through this assay and about 2,000 (36%) were called active. Roughly 18% stayed inconclusive and do not appear here. Cut-off read from the data, not from the text of the source: active = normalized growth mostly below about 0.91 (no sharp cut-off); inconclusive = no clear call, values can overlap the other calls; inactive = mostly above about 0.92. This is one part of the list.
Experiment: chemical genetic growth profiling, strain panel (AID 1159580);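 note: tested at 20 µM; growth read once vehicle control cultures reached saturation at 30 °C; 1 = growth at the plate median or of vehicle wells; lower values mean less growth of the strain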
Conditions: S. cerevisiae deletion strains, growth OD

Measured: normalized growth

COc1cc([C@H]2Oc3cc([C@H]4Oc5cc(O)cc(O)c5C(=O)[C@@H]4O)ccc3O[C@@H]2CO)ccc1O
inactive: locus YAL013W, strain DEP1, hits give low values 1 | locus YAL021C, strain ccr4, hits give low values 0.987 | locus YAL026C, strain drs2, hits give low values 1 | locus YAL030W, strain snc1, hits give low values 1.01 | locus YBL061C, strain skt5, hits give low values 1.01 | locus YBR009C, strain hhf1, hits give low values 1 | locus YBR021W, strain FUR4, hits give low values 1.06 | locus YBR023C, strain chs3, hits give low values 1.01 | locus YBR171W, strain sec66, hits give low values 1.02 | locus YBR229C, strain ROT2, hits give low values 0.991 | locus YBR231C, strain swc5, hits give low values 1.02 | locus YBR279W, strain paf1, hits give low values 1.01 | locus YCL011C, strain gbp2, hits give low values 1 | locus YCL016C, strain dcc1, hits give low values 0.992 | locus YCL029C, strain bik1, hits give low values 0.97 | locus YCL061C, strain MRC1, hits give low values 1.01 | locus YCL069W, strain vba3, hits give low values 1.01 | locus YCR088W, strain abp1, hits give low values 1.01 | locus YDL005C, strain med2, hits give low values 1.01 | locus YDL035C, strain GPR1, hits give low values 0.987 | locus YDL040C, strain nat1, hits give low values 1.01 | locus YDL074C, strain BRE1, hits give low values 0.986 | locus YDL101C, strain DUN1, hits give low values 0.989 | locus YDL134C, strain PPH21, hits give low values 1.01 | locus YDL185W, strain tfp1, hits give low values 0.964 | locus YDL192W, strain arf1, hits give low values 0.97 | locus YDR001C, strain nth1, hits give low values 1.01 | locus YDR069C, strain doa4, hits give low values 0.998 | locus YDR101C, strain arx1, hits give low values 0.976 | locus YDR137W, strain rgp1, hits give low values 0.996 | locus YDR150W, strain NUM1, hits give low values 0.969 | locus YDR159W, strain sac3, hits give low values 0.997 | locus YDR162C, strain NBP2, hits give low values 1.02 | locus YDR195W, strain ref2 1.02 | locus YDR297W, strain sur2, hits give low values 1.02 | locus YDR318W, strain mcm21, hits give low values 0.97 | locus YDR334W, strain swr1, hits give low values 1.01 | locus YDR335W, strain msn5, hits give low values 1 | locus YDR388W, hits give low values 0.984 | locus YDR392W, strain spt3, hits give low values 0.955 | locus YDR502C, strain sam2, hits give low values 0.977 | locus YEL003W, strain gim4, hits give low values 1.01 | locus YEL037C, strain rad23, hits give low values 1.01 | locus YEL061C, strain CIN8 (second series), hits give low values 1.02 | locus YEL061C, strain CIN8, hits give low values 1 | locus YER015W, strain faa2, hits give low values 1 | locus YER016W, strain bim1, hits give low values 1.01 | locus YER110C, hits give low values 0.958 | locus YER111C, strain swi4, hits give low values 1 | locus YER155C, strain BEM2 (second series), hits give low values 1.03 | locus YER155C, strain BEM2, hits give low values 1.02 | locus YER167W, strain BCK2, hits give low values 0.992 | locus YFR010W, strain ubp6, hits give low values 0.995 | locus YGL078C, strain dbp3, hits give low values 0.965 | locus YGL086W, strain mad1, hits give low values 0.975 | locus YGL167C, strain pmr1, hits give low values 1.01 | locus YGL173C, strain kem1, hits give low values 1.01 | locus YGL227W, strain vid30, hits give low values 1.01 | locus YGL240W, strain doc1, hits give low values 1.03 | locus YGL248W, strain PDE1, hits give low values 1.01 | locus YGL253W, strain hxk2, hits give low values 0.989 | locus YGR078C, strain PAC10, hits give low values 0.989 | locus YGR135W, strain pre9, hits give low values 0.987 | locus YGR229C, strain SMI1, hits give low values 1.01 | locus YGR252W, strain gcn5, hits give low values 0.961 | locus YHR013C, strain ard1, hits give low values 1 | locus YHR027C, strain rpn1, hits give low values 1 | locus YHR030C, strain SLT2, hits give low values 0.999 and 1.02 | locus YHR079C, strain IRE1 (second series), hits give low values 0.984 | locus YHR079C, strain IRE1, hits give low values 0.996 | locus YHR094C, strain hxt1, hits give low values 0.971 | locus YHR129C, strain ARP1, hits give low values 1 | locus YHR142W, strain chs7, hits give low values 0.997 | locus YHR200W, strain rpn10, hits give low values 0.959 | locus YIL066C, strain RNR3, hits give low values 0.968 | locus YIL073C, strain SPO22, hits give low values 0.906 | locus YIL125W, strain kgd1, hits give low values 0.987 | locus YIR030C, strain dcg1, hits give low values 0.981 | locus YJL092W, strain hpr5, hits give low values 1.01 | locus YJL095W, strain BCK1 (second series), hits give low values 1.02 | locus YJL095W, strain BCK1, hits give low values 0.998 and 0.981 | locus YJL115W, strain asf1, hits give low values 1.01 | locus YJL129C, strain trk1, hits give low values 1.03 | locus YJL134W, strain LCB3, hits give low values 1 | locus YJL154C, strain vps35, hits give low values 1.01 | locus YJL164C, strain tpk1, hits give low values 0.989 | locus YJL166W, strain qcr8, hits give low values 1.01 | locus YJL168C, strain set2, hits give low values 0.98 | locus YJL187C, strain SWE1 (second series), hits give low values 0.988 | locus YJL187C, strain SWE1, hits give low values 1.01 | locus YJR043C, strain POL32, hits give low values 0.998 | locus YJR066W, strain TOR1, hits give low values 0.954

From PubChem BioAssay AID1159580 (chemical genetic matrix, 2015)
